# Test results from the OligoGym collection.
# Legend:
# Test in all cases: pooled miR-30 sensor sort-seq; sequence = guide strand
# Settings in all cases: shRNA
# [1] = target: CNPPD1
# [2] = target: CNTD1
# [3] = target: COBRA1
# [4] = target: COG2
# [5] = target: CNOT1
# Further: reference of the scale not given here.
sequence,measurement,setting,value
TTCGTCGTTGAAGACCTCCTCC,sensor-assay potency score (higher = more potent),[1],0.0687
TTACTGGCCACCATCATGGAGA,sensor-assay potency score (higher = more potent),[1],-0.834
TAAACTTGTTGACAAGCTGCTG,sensor-assay potency score (higher = more potent),[2],-0.0466
TTCTAGGATTTCTACAGCCTGG,sensor-assay potency score (higher = more potent),[2],-0.787
TTGGATATGAGACTGGGGCTTT,sensor-assay potency score (higher = more potent),[3],-0.217
ATGAGCTCTACCTCCATCTTGG,sensor-assay potency score (higher = more potent),[3],-0.766
TTTCTCATGAAATGCATCGGGA,sensor-assay potency score (higher = more potent),[4],-0.465
TAGTCTGGGTTTCGGTGCCGGA,sensor-assay potency score (higher = more potent),[1],-1.29
TAATCTCTTTACACTAGCCTGT,sensor-assay potency score (higher = more potent),[4],-0.36
TCTCTCTGGAGCTTCTGGCAAA,sensor-assay potency score (higher = more potent),[1],-0.958
TTCAATGTACACCAGAGCCAGC,sensor-assay potency score (higher = more potent),[1],-1.25
AAACTTGTTGACAAGCTGCTGT,sensor-assay potency score (higher = more potent),[2],0.446
TTACCATAAACCTTTCTAGGAT,sensor-assay potency score (higher = more potent),[2],-0.637
TTTGGATGAAAGCACTTGCTGC,sensor-assay potency score (higher = more potent),[2],-0.907
AAACTTAGTGAAGCTTTCGGGA,sensor-assay potency score (higher = more potent),[3],-0.764
TACAGCTTCACGTTCTTCCCCA,sensor-assay potency score (higher = more potent),[3],0.123
TATGCCACAGCTAACAGGCAAG,sensor-assay potency score (higher = more potent),[1],-1.37
ATGAGCATCGGGAGGAACCTGG,sensor-assay potency score (higher = more potent),[3],-1.62
TAGAGCCTCCTTCGGATCCGGG,sensor-assay potency score (higher = more potent),[1],-1.33
TATTCTTCAAACAAGTTCCTTA,sensor-assay potency score (higher = more potent),[5],0.402
TAGACTGCTGTCTCCCCGGAGT,sensor-assay potency score (higher = more potent),[2],-0.817
TTGCTGTCCACGAACCGCTCTC,sensor-assay potency score (higher = more potent),[3],-0.427
TTCATGCAGAAGATAGACCAGG,sensor-assay potency score (higher = more potent),[2],-0.656
TTCTTGTTCCTCTGCTTGGTGA,sensor-assay potency score (higher = more potent),[3],-1.3
TTCGACAGCAATGTCTGCCACC,sensor-assay potency score (higher = more potent),[1],-0.8
TTTTGTGTCATATTTGACTGTG,sensor-assay potency score (higher = more potent),[5],0.162
TTCTGATCCACATTGAAAGTGT,sensor-assay potency score (higher = more potent),[3],-0.064
TTTTTTCTCCGGAACCTTGGGC,sensor-assay potency score (higher = more potent),[3],0.129
TATTTCTTCTGGAGTCGGCGAA,sensor-assay potency score (higher = more potent),[1],-0.148
TTTTGGATGAAAGCACTTGCTG,sensor-assay potency score (higher = more potent),[2],-1.34
